# Bioassay records as filed in PubChem BioAssay.
# Compounds with a hit are over-represented: about 5.7% of the library has one in this group of screens.
# Myeloid diff MLP – compounds promoting myeloid differentiation. 360,000 compounds, 1% hits. ER-HoxA9 myeloid progenitors, lysozyme-GFP differentiation, flow cytometry. calls only at 10 µM;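 active = normalized GFP-positive differentiation at or above the plate's own cutoff, the solvent-only control mean plus 3 SD; inconclusive = no clear call, values can overlap the other calls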;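 also: cells exposed to compound for four days before flow analysis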
# rCAG RNA binder – binds r(CAG) RNA repeats; r(CAG) RNA repeat, TO-PRO-1 dye displacement fluorescence; inhibition, % at 3 µM; 370,000 compounds, 1.3% hits;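 active = inhibition above the plate cutoff, the mean of all test compounds on that plate plus 3 SD, cut at about 35% in these data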;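 also: 0% = DMSO alone and 100% = 100 µM mitoxantrone as full dye displacement; higher means more dye released from RNA so lower well fluorescence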
# MPTP inh – inhibitors of mitochondrial permeability transition pore. isolated mouse mitochondria, Ca2+ swelling absorbance, 30 min. 360,000 compounds, 1.4% hits. inhibition, % at 10 µM;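 active = inhibition of 50% or more, scaled per plate between neutral and stimulator controls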;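 also: 0% = DMSO wells given calcium and 100% = 1 mM EGTA wells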
# GRIN3A LBD mod – modulators (binders) of human NR3A ligand-binding domain. Tm shift relative to glycine control, % at 25 µM. NR3A LBD differential scanning fluorimetry, Tm shift; 0% = protein alone, 100% = glycine-bound protein. 340,000 compounds, 2.5% hits. AID 1259313;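 active = melting temperature shift of at least 10% of the positive control shift, at one fixed dose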
# FAS TE block – blocks the thioesterase domain of human fatty acid synthase; 360,000 compounds, 0.67% hits; recombinant FAS-TE, OMFH fluorogenic substrate, fluorescence endpoint; inhibition, % at 15 µM;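 active = compounds whose normalised, plate-corrected inhibition of enzyme fluorescence in the single-dose primary screen is 50% or more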;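 also: 0% = DMSO with enzyme and 100% = substrate without enzyme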
# Target sequence (P49327 whole entry, looked up, the tested form may be a part): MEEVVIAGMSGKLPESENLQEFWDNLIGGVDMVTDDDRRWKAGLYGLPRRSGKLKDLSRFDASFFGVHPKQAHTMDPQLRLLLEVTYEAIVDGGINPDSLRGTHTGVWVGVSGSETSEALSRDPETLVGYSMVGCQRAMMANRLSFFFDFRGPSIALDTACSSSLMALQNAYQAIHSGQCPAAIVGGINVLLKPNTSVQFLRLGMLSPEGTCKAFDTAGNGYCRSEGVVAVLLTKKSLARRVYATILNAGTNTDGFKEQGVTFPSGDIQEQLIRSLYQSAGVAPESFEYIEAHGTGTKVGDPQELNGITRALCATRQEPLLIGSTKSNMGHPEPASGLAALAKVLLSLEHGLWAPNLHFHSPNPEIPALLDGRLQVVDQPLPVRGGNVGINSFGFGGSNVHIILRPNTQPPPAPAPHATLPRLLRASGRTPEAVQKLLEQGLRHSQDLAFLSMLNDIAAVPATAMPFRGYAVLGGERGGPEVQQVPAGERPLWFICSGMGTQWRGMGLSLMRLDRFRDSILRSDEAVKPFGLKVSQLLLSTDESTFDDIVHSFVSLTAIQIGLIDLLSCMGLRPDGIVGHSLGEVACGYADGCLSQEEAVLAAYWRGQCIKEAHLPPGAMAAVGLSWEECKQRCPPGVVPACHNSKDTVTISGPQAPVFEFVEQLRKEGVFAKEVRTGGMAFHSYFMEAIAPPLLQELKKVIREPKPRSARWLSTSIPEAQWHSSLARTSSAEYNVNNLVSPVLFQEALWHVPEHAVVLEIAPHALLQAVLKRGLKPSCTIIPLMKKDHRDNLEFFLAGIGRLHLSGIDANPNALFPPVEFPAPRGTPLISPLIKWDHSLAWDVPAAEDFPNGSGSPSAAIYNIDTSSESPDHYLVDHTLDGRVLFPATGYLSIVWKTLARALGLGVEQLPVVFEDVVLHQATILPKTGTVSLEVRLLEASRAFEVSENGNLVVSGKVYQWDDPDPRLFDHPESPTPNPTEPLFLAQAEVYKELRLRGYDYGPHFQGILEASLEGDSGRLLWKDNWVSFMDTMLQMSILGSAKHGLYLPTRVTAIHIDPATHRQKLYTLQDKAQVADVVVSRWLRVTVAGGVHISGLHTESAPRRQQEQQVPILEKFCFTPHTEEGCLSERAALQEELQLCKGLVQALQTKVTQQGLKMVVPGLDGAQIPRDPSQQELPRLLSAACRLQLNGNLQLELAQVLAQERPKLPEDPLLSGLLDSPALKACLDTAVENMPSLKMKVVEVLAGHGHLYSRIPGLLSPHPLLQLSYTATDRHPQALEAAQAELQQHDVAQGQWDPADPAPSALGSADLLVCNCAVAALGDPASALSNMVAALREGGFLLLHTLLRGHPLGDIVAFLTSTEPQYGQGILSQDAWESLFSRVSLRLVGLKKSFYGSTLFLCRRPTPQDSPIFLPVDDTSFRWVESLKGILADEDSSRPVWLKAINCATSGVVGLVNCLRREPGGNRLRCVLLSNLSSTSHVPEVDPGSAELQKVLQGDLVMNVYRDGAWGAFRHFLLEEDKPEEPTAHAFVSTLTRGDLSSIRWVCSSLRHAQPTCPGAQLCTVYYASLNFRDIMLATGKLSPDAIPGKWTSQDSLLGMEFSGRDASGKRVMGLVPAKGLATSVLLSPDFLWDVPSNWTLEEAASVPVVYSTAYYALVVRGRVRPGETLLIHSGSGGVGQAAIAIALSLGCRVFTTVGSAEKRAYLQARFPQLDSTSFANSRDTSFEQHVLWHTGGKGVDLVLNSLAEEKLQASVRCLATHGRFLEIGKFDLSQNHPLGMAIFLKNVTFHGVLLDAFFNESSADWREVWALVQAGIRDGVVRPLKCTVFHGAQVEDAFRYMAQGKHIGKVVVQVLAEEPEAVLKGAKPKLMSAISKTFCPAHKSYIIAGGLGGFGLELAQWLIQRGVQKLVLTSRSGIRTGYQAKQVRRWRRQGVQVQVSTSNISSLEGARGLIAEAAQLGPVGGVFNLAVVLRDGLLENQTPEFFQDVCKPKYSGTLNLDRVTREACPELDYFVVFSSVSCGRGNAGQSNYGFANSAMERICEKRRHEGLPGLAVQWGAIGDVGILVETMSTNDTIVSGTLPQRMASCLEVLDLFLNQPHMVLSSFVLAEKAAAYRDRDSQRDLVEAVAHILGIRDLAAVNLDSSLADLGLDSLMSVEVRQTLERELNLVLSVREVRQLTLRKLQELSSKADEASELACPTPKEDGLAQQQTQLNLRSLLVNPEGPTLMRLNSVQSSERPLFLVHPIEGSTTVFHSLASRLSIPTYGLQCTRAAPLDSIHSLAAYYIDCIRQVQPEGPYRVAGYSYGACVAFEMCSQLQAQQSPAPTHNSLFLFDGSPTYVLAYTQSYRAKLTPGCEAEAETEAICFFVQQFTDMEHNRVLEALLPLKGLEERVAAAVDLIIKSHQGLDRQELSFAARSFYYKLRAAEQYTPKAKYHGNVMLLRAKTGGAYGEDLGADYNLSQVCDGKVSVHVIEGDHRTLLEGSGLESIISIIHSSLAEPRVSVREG
# FAS-TE conf – FAS thioesterase (human) inhibition, confirmation; shares compounds with FAS TE block; recombinant FAS-TE, OMFH fluorogenic substrate, fluorescence; inhibition, % at 15 µM; 2,300 compounds, 45% hits; AID 624325;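 active = compounds inhibiting the enzyme by at least 50% at 15 µM in any one of the replicates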;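 also: 0% = enzyme with DMSO only and 100% = wells lacking enzyme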
# Numbers without * were called inactive; i = inactive; ? = inconclusive; . = not tested or not shown; + = active, no number.
SMILES,Myeloid diff MLP,rCAG RNA binder,MPTP inh,GRIN3A LBD mod,FAS TE block,FAS-TE conf
CCCCNC(=O)O[C@@H]1C[C@H]2CCCC(=O)N3CC[C@@H](C1)[C@@H]23,i,-2.5,0.9,-0.6,-9.7,.
COC(=O)/C=C1\OC(C)c2ccccc21 (stereo not drawn),.,3.7,.,.,.,.
O=C(COC(=O)c1cccc([N+](=O)[O-])c1)NCc1cccs1,i,0.7,-0.1,0.2,51.5*,62.8*
COc1cc(C2C(C(=O)c3cccs3)=C(O)C(=O)N2c2cc(C)on2)ccc1O (stereo not drawn),i,6.9,-1.5,-1.6,-11.2,.
O=C(NC(=S)Nc1ccc2c(c1)OCCO2)c1cccc2ccccc12,i,1.1,1.2,-4.2,56.3*,24.2
CN(CC(=O)Nc1ccc(S(=O)(=O)N(C)C)cc1)Cc1ccc(C(F)(F)F)cc1,i,-5.1,2.5,-2.8,52.6*,40.0
Cc1nc2scc(-c3ccc(Cl)cc3)c2c(=O)o1,i,5.7,0.1,-0.1,70.2*,65.4*
Cc1ccccc1OCC(=O)OCC(=O)Nc1cc(S(=O)(=O)N2CCCCC2)ccc1Cl,i,2.7,-1.6,-4.7,-6.9,.
N#C/C(=C\c1c(N2CCN(Cc3ccccc3)CC2)nc2ccccn2c1=O)S(=O)(=O)c1ccccc1,i,6.1,0.2,0.4,56.1*,12.9
COc1cc(C(=O)COC(=O)c2cc([N+](=O)[O-])ccc2N2CCOCC2)ccc1OC(F)F,i,3.6,-1.8,1.9,55.3*,56.7*
Cc1ccc(-c2csc(NC(=O)c3cc([N+](=O)[O-])ccc3N3CCOCC3)n2)cc1,i,4.7,3.9,0.4,70.8*,8.1
O=C(c1ccc(Cl)s1)N1CCCC1,+,3.7,0.9,3.8,-5.3,.
CCC(C)(C)C1CCc2[nH]nc(C(=O)NCCCNC(=O)OC(C)(C)C)c2C1 (stereo not drawn),i,-3.7,-0.9,-1.1,69.4*,49.6*
Clc1ccccc1N1CCN(C2=Nc3ccccc3Sc3ccccc32)CC1,.,7.9,.,.,.,.
COc1ccc([N+](=O)[O-])cc1NC(=O)CCC(=O)c1cccs1,i,3.4,-1.3,1.5,65.0*,48.5*
COc1cccc(C(=O)N2CCCC(c3nc(-c4cccs4)no3)C2)c1 (stereo not drawn),i,-4.9,-0.8,-0.8,-37.9,.
O=C(/C=C/c1cccc([N+](=O)[O-])c1)N1CCN(c2ccc(F)cc2)CC1,i,-7.7,2.4,0.8,79.7*,80.5*
Cc1nc2ccc([N+](=O)[O-])cc2c(=O)n1Cc1ccc([N+](=O)[O-])cc1,i,2.9,-0.3,1.6,59.1*,63.2*
CCCCCCCN(c1ccccc1)[C@@H]1C[C@H]2CCCC(=O)N3CC[C@@H](C1)[C@@H]23,i,-3.1,-1.3,18.8*,32.6,.
C=CCn1c(C)c(C(C)=O)c(N2CCN(C(c3ccccc3)c3ccccc3)CC2)nc1=S,i,-4.1,5.8,-3.4,58.4*,-0.3
COCCCn1c(=NC(=O)c2ccccc2)c(C#N)cc2c(=O)n3cccc(C)c3nc21,i,-9.4,0.3,4.6,51.3*,45.5
CN(Cc1ccccc1)C(=O)COC(=O)c1cc(Cl)nc(Cl)c1,i,-0.7,2.4,1.2,50.7*,64.2*
C=CCn1c(O)c(C=Nc2ccccc2)sc1=S,i,5.0,-1.2,-4.0,6.4,.
Cc1cc(C)c(C#N)c(N2CCN(Cc3ccc4c(c3)OCO4)CC2)n1,i,-1.6,0.6,-1.8,60.6*,26.0
CCCC(=O)OCCNc1cc(Sc2nccn2C)c2nonc2c1[N+](=O)[O-],?,5.1,0.6,-2.5,61.6*,61.6*
SMILES,Myeloid diff MLP,rCAG RNA binder,MPTP inh,GRIN3A LBD mod,FAS TE block,FAS-TE conf
O=C(CNC(=O)c1ccc2c(c1)OCO2)N/N=C/c1cccc([N+](=O)[O-])c1,i,4.4,-0.5,-0.3,55.0*,30.0
Cc1cc(Cl)nc(Cl)c1C(=O)NCCc1ccccc1,i,0.0,-0.8,3.7,3.9,.
COc1ccc(NC(=O)/C(C#N)=C/c2c(C)nn(-c3ccc(F)cc3)c2Cl)cc1OC,i,2.3,6.4,-11.0,56.1*,33.0
CC1CN(C(=S)NC(=O)c2ccc(Cl)cc2)CC(C)O1 (stereo not drawn),i,-0.7,1.9,2.9,-3.2,.
CC(=O)Nc1ccc(O)c(-c2nc3ccccc3s2)c1,i,13.0,3.5,4.7,0.1,.
O=C(NCc1ccccc1)[C@@H]1CCCN1C(=O)[C@H]1CCCN1C(=O)c1ccc(F)cc1F,.,1.7,.,.,.,.
CSc1nc2nc3c(cn2n1)C(=O)CC(c1ccccc1)C3 (stereo not drawn),i,0.0,-2.0,-0.1,9.0,.
COc1ccc(CCNS(=O)(=O)c2cccc(C)c2)cc1OC,i,-3.5,0.1,1.5,-2.5,.
COC(=O)C1CN(Cc2ccc(F)cc2)CCS(=O)(=O)N1Cc1cn(Cc2ccc(F)cc2)nn1 (stereo not drawn),.,1.1,.,.,.,.
FC(F)(F)c1cc(-c2cccs2)nc2cc(-c3cccs3)nn12,i,0.3,1.2,3.6,5.9,.
C[C@H](CCC(=O)NCC(=O)O)[C@H]1CC[C@H]2C3[C@H](O)C[C@@H]4C[C@H](O)CC[C@]4(C)[C@H]3C[C@H](O)[C@]12C (stereo partly drawn),i,22.8,-0.3,0.0,-0.2,.
Cc1ccc(NC(=O)C2(c3ccc([N+](=O)[O-])cc3)CCCC2)cc1,i,-1.9,23.3,-7.3,60.2*,50.8*
CCN1C(=O)[C@H]2[C@@H](c3ccc(-c4ccc(F)cc4)c(OC)c3)N[C@@](Cc3ccccc3)(C(=O)OC)[C@H]2C1=O,i,5.7,2.0,-4.4,89.8*,36.7
COc1ccc([N+](=O)[O-])cc1NC(=O)Cc1ccc(Cl)cc1,i,2.0,0.7,-0.1,80.6*,38.2
O=C(N/N=C/c1cc([N+](=O)[O-])ccc1Cl)c1cc(-c2ccccc2)nc2ccccc12,i,0.0,40.1,-0.9,-5.8,.
